About 2,000 (36%) of roughly 5,500 compounds were called active. Roughly 18% stayed inconclusive and do not appear here. Cut-off read from the data, not from the text of the source: active = normalized growth mostly below about 0.91 (no sharp cut-off); inconclusive = no clear call, values can overlap the other calls; inactive = mostly above about 0.92. The list shows a part of the results.
Test: chemical genetic growth profiling, strain panel (AID 1159580);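 note: tested at 20 µM; growth read once vehicle control cultures reached saturation at 30 °C; 1 = growth at the plate median or of vehicle wells; lower values mean less growth of the strain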
Settings: S. cerevisiae deletion strains, growth OD

Measured: normalized growth

C[N+](C)(C)CCC(=O)c1cccc2ccccc12
active: locus YAL040C, strain CLN3, stronger effect = lower value 0.095 | locus YJR075W, strain HOC1, stronger effect = lower value 0.813 | locus YMR307W, strain GAS1, stronger effect = lower value 0.775 | locus YNL153C, strain GIM3, stronger effect = lower value 0.104 | locus YNL175C, strain NOP13, stronger effect = lower value 0.0891 | locus YNL224C, strain SQS1, stronger effect = lower value 0.0743 | locus YOR083W, strain WHI5 (second series), stronger effect = lower value 0.231
inactive: locus YCL061C, strain MRC1 (second series), stronger effect = lower value 0.951 | locus YDR150W, strain NUM1, stronger effect = lower value 0.972 | locus YDR363W, strain ESC2, stronger effect = lower value 0.962 | locus YGR078C, strain PAC10, stronger effect = lower value 0.989 | locus YMR263W, strain SAP30, stronger effect = lower value 0.99 | locus YNL197C, strain WHI3, stronger effect = lower value 0.93 | locus YPL241C, strain CIN2, stronger effect = lower value 1

COc1cccc(C2CCN(C(=O)c3cccc4ccccc34)CC2)c1
inactive: locus YAR019C, strain CDC15, stronger effect = lower value 0.996 | locus YBL105C, strain PKC1, stronger effect = lower value 0.988 | locus YBR135W, strain CKS1, stronger effect = lower value 0.982 | locus YBR136W, strain MEC1, stronger effect = lower value 0.981 | locus YBR160W, strain CDC28, stronger effect = lower value 0.991 | locus YDL017W, strain CDC7, stronger effect = lower value 0.99 | locus YDL028C, strain MPS1, stronger effect = lower value 0.993 | locus YDL101C, strain DUN1, stronger effect = lower value 0.982 | locus YDL108W, strain KIN28, stronger effect = lower value 0.987 | locus YDL132W, strain cdc53, stronger effect = lower value 0.993 | locus YDL214C, strain PRR2, stronger effect = lower value 0.866 | locus YDR052C, strain DBF4, stronger effect = lower value 0.99 | locus YDR054C, strain cdc34, stronger effect = lower value 0.988 | locus YDR226W, strain ADK1, stronger effect = lower value 0.988 | locus YDR477W, strain SNF1, stronger effect = lower value 0.923 | locus YER123W, strain YCK3, stronger effect = lower value 0.828 | locus YER133W, strain GLC7, stronger effect = lower value 0.899 | locus YFL009W, strain cdc4, stronger effect = lower value 0.992 | locus YFL029C, strain CAK1, stronger effect = lower value 0.99 | locus YFR003C, strain YPI1, stronger effect = lower value 0.987 | locus YFR019W, strain FAB1, stronger effect = lower value 0.89 | locus YFR028C, strain CDC14, stronger effect = lower value 0.99 | locus YGR040W, strain KSS1, stronger effect = lower value 0.904 | locus YGR052W, strain FMP48, stronger effect = lower value 0.958 | locus YGR092W, strain DBF2, stronger effect = lower value 0.903 | locus YHR030C, strain SLT2, stronger effect = lower value 1 | locus YHR079C, strain IRE1, stronger effect = lower value 0.967 | locus YHR082C, strain KSP1, stronger effect = lower value 0.946 | locus YHR205W, strain SCH9, stronger effect = lower value 0.907 | locus YIL147C, strain SLN1, stronger effect = lower value 0.987 | locus YJL095W, strain BCK1, stronger effect = lower value 0.973 | locus YJL128C, strain PBS2, stronger effect = lower value 0.935 | locus YJL157C, strain FAR1, stronger effect = lower value 0.886 | locus YJR016C, strain ILV3, stronger effect = lower value 0.99 | locus YJR066W, strain TOR1 (second series), stronger effect = lower value 0.882 | locus YJR066W, strain TOR1, stronger effect = lower value 0.948 | locus YKL048C, strain ELM1, stronger effect = lower value 0.919 | locus YKL067W, strain YNK1, stronger effect = lower value 0.907 | locus YKL101W, strain HSL1, stronger effect = lower value 0.882 | locus YKL193C, strain SDS22, stronger effect = lower value 0.991 | locus YKL203C, strain TOR2, stronger effect = lower value 0.978 | locus YLR113W, strain HOG1, stronger effect = lower value 0.91 | locus YLR133W, strain CKI1, stronger effect = lower value 0.94 | locus YLR403W, strain SFP1, stronger effect = lower value 0.922 | locus YML070W, strain DAK1, stronger effect = lower value 0.859 | locus YMR001C, strain CDC5, stronger effect = lower value 0.987 | locus YMR205C, strain PFK2 (second series), stronger effect = lower value 0.914 | locus YMR277W, strain FCP1, stronger effect = lower value 0.995 | locus YNL006W, strain LST8, stronger effect = lower value 0.987 | locus YNL020C, strain ARK1, stronger effect = lower value 0.9 | locus YNL161W, strain CBK1, stronger effect = lower value 0.992 | locus YNL183C, strain NPR1, stronger effect = lower value 0.963 | locus YNL207W, strain RIO2, stronger effect = lower value 0.997 | locus YNL222W, strain SSU72, stronger effect = lower value 0.994 | locus YNL307C, strain MCK1 (second series), stronger effect = lower value 0.903 | locus YOL078W, strain AVO1, stronger effect = lower value 0.997 | locus YOL136C, strain PFK27, stronger effect = lower value 0.898 | locus YOR061W, strain CKA2, stronger effect = lower value 0.877 | locus YOR119C, strain RIO1, stronger effect = lower value 0.954 | locus YOR231W, strain MKK1, stronger effect = lower value 0.935 | locus YOR329C, strain SCD5, stronger effect = lower value 0.991 | locus YPL031C, strain PHO85, stronger effect = lower value 0.913 | locus YPL153C, strain RAD53, stronger effect = lower value 0.899 | locus YPL204W, strain HRR25, stronger effect = lower value 0.923 | locus YPL209C, strain IPL1, stronger effect = lower value 0.992 | locus YPL256C, strain CLN2, stronger effect = lower value 0.942 | locus YPR025C, strain CCL1, stronger effect = lower value 0.995 | locus YPR106W, strain ISR1, stronger effect = lower value 0.979 | locus YPR111W, strain DBF20, stronger effect = lower value 0.975 | strain NNK1, stronger effect = lower value 0.976 | strain TSCII, stronger effect = lower value 0.993

Source: PubChem BioAssay AID1159580 (chemical genetic matrix, 2015)
